# From PubChem BioAssay (NCATS)
# Activity calls are given as the source filed them. Calls come from the whole dose curve; as a rule, active = well fitted curve in the direction sought with a large enough effect; inconclusive = small, poorly fitted or top-dose-only effect, or another doubt; inactive = no such curve, though single readings can be large; an effect the other way counts as inactive or inconclusive.
# Legend:
# [1] = target: Alpha-galactosidase (Coffea arabica) (UniProt Q42656); assay: Counterscreen for Glucocerebrosidase Inhibitors: qHTS Assay for Coffee Bean alpha-Galactosidase at pH 4.5 (AID 957); note: series mostly up to about 77 µM
# Outline: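 Enzyme is added first (2 nM final), then compounds titrated from 0.7 nM to 77 uM, then 80 uM 4-methylumbelliferyl alpha-D-galactopyranoside; after 20 min at room temperature a pH 10 NaOH/glycine stop precedes fluorescence reading at 365/440 nm.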
# [2] = target: Alpha-galactosidase (Coffea arabica) (UniProt Q42656); assay: Counterscreen for Glucocerebrosidase Inhibitors: qHTS Assay for Coffee Bean alpha-Galactosidase at pH 5.9 (AID 998)
# Outline: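 Fluorogenic 4-MU substrate hydrolysis, 80 uM substrate and 2 nM coffee bean alpha-galactosidase, pH 5.9 citrate buffer, 20 min at room temperature, then NaOH/glycine stop. Titration 0.7 nM–77 uM, normalized to no-enzyme and enzyme controls, AC50 via Hill equation.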
# Alpha-galactosidase (Coffea arabica), sequence (Q42656 whole entry, looked up): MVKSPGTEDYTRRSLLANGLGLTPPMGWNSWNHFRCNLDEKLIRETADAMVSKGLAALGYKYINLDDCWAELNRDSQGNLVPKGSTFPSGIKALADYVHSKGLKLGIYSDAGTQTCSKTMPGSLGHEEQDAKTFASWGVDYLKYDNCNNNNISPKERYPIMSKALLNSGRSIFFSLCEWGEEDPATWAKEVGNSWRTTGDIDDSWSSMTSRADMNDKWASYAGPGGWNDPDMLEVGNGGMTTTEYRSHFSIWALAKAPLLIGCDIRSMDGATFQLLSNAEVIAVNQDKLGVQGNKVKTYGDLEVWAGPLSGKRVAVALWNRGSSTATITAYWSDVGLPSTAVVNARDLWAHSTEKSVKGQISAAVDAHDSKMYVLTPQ
Compound,outcome [1],outcome [2]
CC1=C(C(=O)O)N2C(=O)[C@@H](NC(=O)[C@@H](N)C3=CCC=CC3)[C@@H]2SC1,inactive,inactive
C#CCN1C(C)=C(C(=O)OC)[C@@H](c2cccc([N+](=O)[O-])c2)C(C(=O)OCC)=C1C,inactive,inactive
CCN1CCC[C@@H]1CNC(=O)c1cc(S(N)(=O)=O)ccc1OC,inactive,inactive
N[C@H](Cc1cccc(-c2ccccc2CP(=O)(O)O)c1)C(=O)O,inactive,inactive
COc1cc2nc(N3CCN(C(=O)[C@H]4COc5ccccc5O4)CC3)nc(N)c2cc1OC,inactive,inactive
CN1CCN([C@@H]2Cc3ccccc3Sc3ccc(Cl)cc32)CC1,inactive,inactive
CC(=O)O[C@@H]1C[C@]2(C)[C@H](C[C@@H](O)[C@H]3[C@@]4(C)CC[C@@H](O)[C@@H](C)[C@@H]4CC[C@@]32C)/C1=C(\CCC=C(C)C)C(=O)O,inactive,inactive
C[C@@H]1c2cccc(O)c2C(O)=C2C(=O)[C@@]3(O)C(O)=C(C(N)=O)C(=O)[C@@H](N(C)C)[C@@H]3[C@@H](O)[C@@H]21,inactive,inactive
O=C(O)[C@H]1CCCN(CCC=C(c2ccccc2)c2ccccc2)C1,inactive,inactive
CCCCCCCCCCCCC/C=C\[C@@H](O)[C@@H](N)CO,inactive,inactive
CC(=O)[C@@]1(O)Cc2c(O)c3c(c(O)c2[C@H](O[C@H]2C[C@H](N)[C@H](O)[C@H](C)O2)C1)C(=O)c1ccccc1C3=O,inactive,inactive
CC(C)C[C@H](NC(=O)[C@@H]1O[C@H]1C(=O)O)C(=O)NCCCCN=C(N)N,inactive,inactive
CN1CC[C@@]2(CCN3CCc4c(oc5ccccc45)[C@@H]3C2)N(C)C1=O,inactive,inactive
Nc1nc(Cl)nc2c1ncn2[C@@H]1O[C@@H](CO)[C@@H](O)[C@H]1O,inactive,inactive
COc1cc2c(cc1O)CC[C@@H]1[C@@H]2CC[C@@]2(C)[C@H](O)CC[C@H]12,inactive,inactive
O=C1N=C(O)CN1/N=C\c1ccc(-c2ccc([N+](=O)[O-])cc2)o1,inactive,inactive
C[C@@H]1C[C@@H]2[C@H]3CCC4=CC(=O)C=C[C@]4(C)[C@]3(F)[C@@H](O)C[C@@]2(C)[C@@]1(O)C(=O)CO,inactive,inactive
CCCN(CCc1ccccc1)[C@H]1CCc2c(O)cccc2C1,inactive,inactive
Cc1cn([C@H]2C[C@H](N=[N+]=[N-])[C@H](CO)O2)c(=O)[nH]c1=O,inactive,inactive
COc1cccc2c1[C@@H]1CN(CCCCn3c(=O)[nH]c4c(sc5ncc(-c6ccccc6)nc54)c3=O)C[C@H]1CO2,inactive,inactive

Compound,outcome [1],outcome [2]
NC[C@H](O)C1CCCCCCC1,inactive,inactive
COc1cc2nc(N3CCN(C(=O)OCc4ccccc4)[C@H](C(=O)NC(C)(C)C)C3)nc(N)c2cc1OC,inactive,inactive
C[C@@H]1C[C@@H]2[C@H]3CCC4=CC(=O)C=C[C@]4(C)[C@]3(Cl)[C@@H](O)C[C@@]2(C)[C@@]1(O)C(=O)CO,inactive,inactive
CN(C)CC[C@@H](c1ccccc1)c1ccccn1,inactive,inactive
NC(=O)c1cc[n+](CC2=C(C(=O)O)N3C(=O)[C@@H](NC(=O)[C@H](c4ccccc4)S(=O)(=O)[O-])[C@@H]3SC2)cc1,inactive,inactive
CC(C)[C@@H]1NC(=O)[C@H](CCCCN)NC(=O)[C@H](Cc2c[nH]c3ccccc23)NC(=O)[C@H](Cc2ccc(O)cc2)NC(=O)[C@H](C)N(C)C(=O)[C@H](Cc2ccccc2)NC1=O,inactive,inactive
CN1CCc2cc(Cl)c(O)cc2[C@H](c2ccccc2)C1,inactive,inactive
C#C[C@H](N)CCC(=O)O,inactive,inactive
CC1=C(C(=O)O)N2C(=O)[C@@H](NC(=O)[C@@H](N)c3ccccc3)[C@@H]2SC1,inactive,inactive
NCCC[C@@](N)(C(=O)O)C(F)F,inactive,inactive
Nc1ncnc2c1ncn2[C@@H]1O[C@@H](CO)[C@H](O)[C@@H]1O,inactive,inactive
Oc1ccc([C@@H]2CNCCc3c2cc(O)c(O)c3Cl)cc1,inactive,inactive
OC[C@@H]1O[C@@H](n2cnc3c(N[C@@H]4C[C@@H]5CC[C@H]4C5)ncnc32)[C@@H](O)[C@H]1O,inactive,inactive
CN(C)CCCO[C@H]1[C@H]([C@H](O)CO)O[C@H]2OC(C)(C)O[C@@H]21,inactive,inactive
COCCOC(=O)C1=C(C)NC(C)=C(C(=O)OC(C)C)[C@@H]1c1cccc([N+](=O)[O-])c1,inactive,inactive
OCCN1CCN(CC/C=C2\c3ccccc3Sc3ccc(C(F)(F)F)cc32)CC1,inactive,inactive
Nc1nc(SCc2ccc([N+](=O)[O-])cc2)c2ncn([C@@H]3O[C@@H](CO)[C@@H](O)[C@H]3O)c2n1,inactive,inactive
C[C@H]1CN(S(=O)(=O)c2cccc3cnccc23)CCN1,inactive,inactive
CC[C@]1(O)C[C@H]2CN(CCc3c([nH]c4ccccc34)[C@](C(=O)OC)(c3cc4c(cc3OC)N(C)[C@@H]3[C@](O)(C(=O)OC)[C@H](OC(C)=O)[C@]5(CC)C=CCN6CC[C@]43[C@@H]65)C2)C1,inactive,inactive
CCCCCCCCCCCCCCCCCC(=O)O[C@H](CC(=O)O)C[N+](C)(C)C,inactive,inactive

Compound,outcome [1],outcome [2]
O=C(/C=C\c1ccc(O)cc1)c1ccc(O)cc1O,inactive,inactive
Fc1cccc(/C=N\N=C/c2cccc(F)c2)c1,inactive,inactive
[N-]=[N+]=Nc1ccc(C(=O)CSC[C@@H](NC(=O)CC[C@@H](N)C(=O)O)C(=O)NCC(=O)O)cc1,inactive,inactive
N[C@@H]1CCN(O)C1=O,inactive,inactive
CC(=O)S[C@@H]1CC2=CC(=O)CC[C@@]2(C)[C@H]2CC[C@]3(C)[C@H](CC[C@@]34CCC(=O)O4)[C@H]12,inactive,inactive
OC[C@@H]1O[C@@H](n2cnc3c(NC4CCCCC4)ncnc32)[C@@H](O)[C@H]1O,inactive,inactive
CC(C)(C)NC[C@H](O)COc1cccc2[nH]c(=O)[nH]c12,inactive,inactive
OC[C@H]1O[C@@H](n2cnc3c(NCCc4ccccc4)ncnc32)[C@H](O)[C@H]1O,inactive,inactive
Nc1ncnc2c1ncn2[C@@H]1O[C@@H](C(=O)NC2CC2)[C@H](O)[C@@H]1O,inactive,inactive
O[C@@](CCN1CCCCC1)(c1ccccc1)C1CCCCC1,inactive,inactive
CC(=O)[C@@]1(O)CC[C@@H]2[C@@H]3CCC4=CC(=O)CC[C@@]4(C)[C@H]3CC[C@]21C,inactive,inactive
CC(=O)OCC1=C(C(=O)O)N2C(=O)[C@@H](NC(=O)Cc3cccs3)[C@@H]2SC1,inactive,inactive
C[C@H](NCCc1ccc(O)cc1)[C@@H](O)c1ccc(O)cc1,inactive,inactive
CCOC(=O)C1=C(C)NC(C)=C(C(=O)OC)[C@H]1c1cccc(Cl)c1Cl,inactive,inactive
Nc1ccc(CCNc2ncnc3c2ncn3[C@@H]2O[C@@H](CO)[C@H](O)[C@@H]2O)cc1,inactive,inactive
C[C@@H](CCc1ccc(O)cc1)NCCc1ccc(O)c(O)c1,inactive,inactive
NC(=O)c1ncn([C@@H]2O[C@@H](CO)[C@@H](O)[C@H]2O)c1O,inactive,inactive
c1ccc([C@@H]2CN3CCSC3=N2)cc1,inactive,inactive
CN(C)[C@@H]1C(=O)C(C(N)=O)=C(O)[C@]2(O)C(=O)C3=C(O)c4c(O)ccc(Cl)c4[C@H](O)[C@H]3C[C@@H]12,inactive,inactive
COC(=O)[C@H](N)Cc1ccc(Cl)cc1,inactive,inactive
